Screening results as filed in PubChem.
This is a sample that favours compounds with a hit; in the whole collection about 4.6% have one here.
FXN GAA850 act – frataxin GAA850 promoter activation. HEK293 lucGAA850 FXN promoter luciferase reporter, 24 h; percent of 10 µM SAHA response. activation, % at 6 µM. hit rate 0.56% among 360,000. AID 540364;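 active = activation above the average of all compounds screened plus 3 SD, cutoff fixed separately per campaign, cut at about 7.5% in these data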;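 note: 0% = DMSO wells and 100% = 10 µM SAHA wells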
HSF-1 act – increases HSF-1 driven luciferase reporter signal; NIH3T3-HGL HSF-1 luciferase reporter, MG132, 8 h; 100% = twice DMSO control signal; activation, % at 9 µM; hit rate 1.7% among 300,000;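 active = mean replicate activation of at least 50% with a set share of replicates each reaching 50%; inconclusive = only one of those two conditions met; inactive = mean below 50% and too few replicates reaching it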;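 note: 0% = median of the neutral control wells and 100% = twice that signal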
HSF1 inh – HSF1 inhibition. NIH3T3-HGL HSE-luciferase, MG132-induced, luminescence 8 h; stronger effect = lower value. activity change, negative = inhibition, % at 7.5 µM (by protocol). hit rate 0.77% among 300,000. AID 2098;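 active = more than half of replicate wells show activity change below -50%, luminescence cut by over half; inconclusive = some wells, but at most half, below -50%; inactive = no replicate well below -50%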;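 note: luciferase reports HSF-1 transcriptional activity via heat shock element; 0% = median of DMSO wells and -100% = zero luminescence signal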
AHR act – activators of human aryl hydrocarbon receptor; P35869; AHR-responsive luciferase reporter cells, luminescence; activation, % at 5 µM; hit rate 2.5% among 320,000; AID 2796; in the data active = activation above about 47%;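 note: 0% = vehicle wells and 100% = reference agonist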
AHR act confirm – human AHR activation, confirmation. shares compounds with AHR act. human cells, AHR-responsive luciferase reporter, luminescence. activation, % at 9 µM. AID 2845. hit rate 87% among 2,300; in the data active = activation above about 49%;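 note: HepG2 hepatoma cells carrying a DRE-driven firefly luciferase reporter; 0% = vehicle wells and 100% = reference agonist wells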
PXR act counter – counter-screen for AHR activators: human PXR activators | cell-based PXR reporter, luciferase luminescence | hit rate 88% among 2,300 | activation, % at 11.6 µM | shares compounds with AHR act; in the data active = activation above about 11%;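 note: human hepatoma DPX-2 cells expressing full-length human PXR; 0% = DMSO and 100% = reference agonist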
Target sequence (O75469 whole entry, looked up): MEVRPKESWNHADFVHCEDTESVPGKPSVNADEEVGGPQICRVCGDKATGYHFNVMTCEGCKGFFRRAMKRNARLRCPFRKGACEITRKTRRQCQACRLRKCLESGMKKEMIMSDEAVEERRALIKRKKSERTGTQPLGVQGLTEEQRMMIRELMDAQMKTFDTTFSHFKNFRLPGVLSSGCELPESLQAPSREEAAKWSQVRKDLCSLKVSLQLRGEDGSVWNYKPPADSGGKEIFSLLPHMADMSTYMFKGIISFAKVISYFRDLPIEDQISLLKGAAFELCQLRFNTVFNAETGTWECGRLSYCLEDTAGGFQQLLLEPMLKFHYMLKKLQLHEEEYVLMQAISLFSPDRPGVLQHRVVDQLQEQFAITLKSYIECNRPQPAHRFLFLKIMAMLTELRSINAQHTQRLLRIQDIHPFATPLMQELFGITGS
GAA30 counter – GAA30 FXN promoter activation counter-screen; shares compounds with FXN GAA850 act; HEK293 lucGAA30 FXN promoter luciferase, 24 h; DMSO = 0%, 5 µM ipriflavone = 100%; activation, % at 6 µM; hit rate 66% among 1,900; AID 588350;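 active = mean activation above the mean of solvent-only control wells plus 3 SD, cut at about 22% in these data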;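 note: counterscreen of GAA850 promoter hits where activity marks nonselective or luminescence artifacts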
FXN GAA850 conf – GAA850 FXN promoter activation confirmation; HEK293 lucGAA850 FXN promoter luciferase reporter, 24 h; 100% = activation by SAHA; activation, % at 6 µM; hit rate 86% among 1,900; shares compounds with FXN GAA850 act;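 active = mean activation above a set limit taken from the primary screen, cut at about 8% in these data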;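 note: 0% = DMSO wells and 100% = 10 µM SAHA wells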
* = called active by the depositor.

For COc1ccc(Br)cc1C(=O)Nc1ccc(C(=O)O)cc1 the results were FXN GAA850 act 0 and AHR act 2.
For COc1ccc(C(=O)Nc2ccccc2C(=O)N/N=C/c2ccccn2)cc1OC the results were FXN GAA850 act 10*, HSF-1 act 1, HSF1 inh -6, AHR act 41, GAA30 counter -110 and FXN GAA850 conf -32.
Screening Cc1ccc2c(c1)C(O)(CC(=O)c1ccc3c(c1)OCO3)C(=O)N2 (stereo unspecified) returned FXN GAA850 act 0, HSF-1 act 5, HSF1 inh -3 and AHR act 2.
For Fc1ccccc1/C=N/Nc1ncnc2nc[nH]c12 the results were FXN GAA850 act 11*, HSF-1 act -14, HSF1 inh 2, AHR act 130*, AHR act confirm 83*, PXR act counter 40*, GAA30 counter 98* and FXN GAA850 conf 47*.
Screening CCOC(=O)NC(=O)CSc1nc(-c2ccc(C)c(C)c2)cn1-c1ccccc1 returned FXN GAA850 act 7.9*, HSF-1 act -11, HSF1 inh -13, AHR act 18, GAA30 counter 62* and FXN GAA850 conf 34*.
`CON(C)c1nc(OCCNC(=O)OCc2ccc(Cl)cc2C)nc(N(C)C)n1` gave FXN GAA850 act 12*, HSF-1 act -5, HSF1 inh 2, AHR act -1, GAA30 counter 21 and FXN GAA850 conf 6.
COc1ccc(OC)c2nc(-c3ccc4c(c3)OCO4)ccc12 was read as FXN GAA850 act 9.5*, HSF-1 act 54*, HSF1 inh 28, AHR act 117*, AHR act confirm 125*, PXR act counter 46*, GAA30 counter 124* and FXN GAA850 conf 44*.
`CC(C)CN(C(=O)CCC(=O)OCC(=O)NCCc1ccccc1)c1c(N)n(CC(C)C)c(=O)[nH]c1=O` gave FXN GAA850 act -3, HSF-1 act -9, HSF1 inh -8 and AHR act 3.
`CCC(=O)Nc1c(C(=O)Nc2ccc3c(c2)OCCO3)oc2ccccc12` gave FXN GAA850 act 9.8*, HSF-1 act 13, HSF1 inh 9, AHR act 87*, AHR act confirm 19, PXR act counter 30*, GAA30 counter 104* and FXN GAA850 conf 32*.
Cc1ccc(/C=N/Nc2ncnc3nc[nH]c23)cc1 was read as FXN GAA850 act 17*, HSF-1 act 7, HSF1 inh 3, AHR act 115*, AHR act confirm 104*, PXR act counter 84*, GAA30 counter 123* and FXN GAA850 conf 56*.
CC(=O)Nc1nc2cc3c(cc2s1)OCCO3 was read as FXN GAA850 act 7, HSF-1 act 27, HSF1 inh 15 and AHR act 6.
Cc1ccc(-n2ncc(Cl)c2C(=O)NC2CC2)cc1 was read as FXN GAA850 act 8.6*, HSF-1 act 54*, HSF1 inh 15, AHR act 90*, AHR act confirm 136*, PXR act counter 21*, GAA30 counter 110* and FXN GAA850 conf 32*.
Screening COC(=O)c1ccc(NC(=O)CCS(=O)(=O)c2ccc(Br)s2)cc1 returned FXN GAA850 act 0, HSF-1 act -3, HSF1 inh -2 and AHR act 3.
Screening COc1ccc(C)cc1NC(=O)CO/N=C(\N)CC(=O)Nc1ccccc1OC returned FXN GAA850 act -1 and AHR act 5.
For COc1cc(C(=O)OCCN2CCOCC2)ccc1O the results were FXN GAA850 act 1, HSF-1 act -1, HSF1 inh -6 and AHR act 6.
O=C(Nc1ccc(Cl)c([N+](=O)[O-])c1)c1ccncc1 was read as FXN GAA850 act 0, HSF-1 act -3, HSF1 inh -8 and AHR act 10.
Screening Cc1ccc(-c2nc(Nc3ccccc3)n[nH]2)cc1 returned FXN GAA850 act 7.7*, AHR act 122*, AHR act confirm 111*, PXR act counter 8, GAA30 counter 112* and FXN GAA850 conf 38*.
O=C(Oc1ccccc1/C=C\C(=O)c1cc2ccccc2o1)c1ccccc1 was read as FXN GAA850 act 8.7*, HSF-1 act 366*, HSF1 inh 289, AHR act 68*, GAA30 counter 111* and FXN GAA850 conf 43*.
For O=C(CC(Nc1ccccc1Cl)C(=O)O)c1ccccc1 (stereo unspecified) the results were FXN GAA850 act 4, HSF-1 act -52, HSF1 inh inconclusive and AHR act 6.
For Fc1cccc(/C=N/Nc2ncnc3nc[nH]c23)c1 the results were FXN GAA850 act 10*, HSF-1 act 25, HSF1 inh 16, AHR act 105*, AHR act confirm 78*, PXR act counter 33*, GAA30 counter 113* and FXN GAA850 conf 49*.
`Cn1c(-c2ccsc2)c(-c2cccs2)c2cc(-c3cccc4[nH]ccc34)ccc21` gave FXN GAA850 act 1, AHR act 112*, AHR act confirm 101* and PXR act counter 79*.
CC1(C)Cc2ccccc2C(N/N=C/c2cccc(F)c2)=N1 was read as FXN GAA850 act 1, HSF-1 act 15, HSF1 inh -5 and AHR act 13.
CCc1cc(/C(Cc2ccc3ccccc3n2)=N\O)c(O)cc1O was read as FXN GAA850 act -1, HSF-1 act 7, HSF1 inh 7, AHR act 88* and AHR act confirm 55*.
Cc1ccc(C(C(=O)NC(C)(C)C)N(Cc2ccco2)C(=O)CCC(=O)Nc2ccccn2)cc1 (stereo unspecified) was read as FXN GAA850 act 1, HSF-1 act 17, HSF1 inh 5 and AHR act 0.
`CCCCCOC(=O)Nc1nnc(CCCCC)s1` gave FXN GAA850 act 2, HSF-1 act -1, HSF1 inh -1 and AHR act 2.
For CC12CCC(=O)C=C1CCC1C2C(O)CC2(C)C1CCC2(O)C(=O)COC(=O)CCC1CCCC1 (stereo unspecified) the results were FXN GAA850 act 4.
For O=C(/C=C/c1ccccc1)c1c[nH]c2ccccc12 the results were FXN GAA850 act 12*, HSF-1 act 111*, HSF1 inh 54, AHR act 84*, AHR act confirm 93*, PXR act counter 32*, GAA30 counter 142* and FXN GAA850 conf 52*.
